Screening results as filed in PubChem.
BAZ2B block: qHTS Assay for Inhibitors of BAZ2B | Bromodomain adjacent to zinc finger domain protein 2B (Homo sapiens), Q9UIF8 | AlphaScreen BAZ2B-H3K14Ac peptide displacement | Potency, µM (top dose mostly 114 µM), usual class: inhibitors | 4.4% of 360,000 active | AID 504333, 2011; note: nearly all actives have a fitted effect of over 60% in size
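BAZ2B (50 nM) with biotin-H3(5-23)K14Ac peptide (50 nM) in PBS pH 7.4, 0.01% Tween-20, preformed 30 min, then compound 30 min at room temperature; top concentration 110uM. AlphaScreen streptavidin donor/nickel chelate acceptor beads (10 ug/mL final), 20 min dark, signal read.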
HP1b binding inh: HTS for Inhibitors of HP1-beta Chromodomain Interactions with Methylated Histone Tails; Chromobox protein homolog 1 (Homo sapiens), P83916; AlphaScreen HP1-beta / biotin-H3K9me3 peptide binding; Potency, µM (highest dose often 114 µM), most hits filed as inhibitors; 0.56% of 390,000 active; AID 540317, 2011; note: nearly all actives have a fitted effect of over 70% in size
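Compound inhibition of the preformed complex between 50 nM HP1-beta and 50 nM biotinylated H3K9me3 peptide was read by AlphaScreen. Buffer was PBS pH 7.4 with 0.01% Tween-20. Incubations ran 30 min at room temperature, with 10 ug/mL donor/acceptor beads.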
JMJD2A Tudor: qHTS Assay for Inhibitors of JMJD2A-Tudor Domain; Lysine-specific demethylase 4A (Homo sapiens), O75164; AlphaScreen JMJD2A-Tudor / H3K4me3 peptide binding; Potency, µM (titrated, usually from 114 µM), actives largely listed as inhibitors; 4.4% of 390,000 active; AID 504339, 2011; note: nearly all actives have a fitted effect of over 50% in size
G9a block: qHTS Assay for Inhibitors of Histone Lysine Methyltransferase G9a; Potency, µM (top dose mostly 102 µM), usual class: inhibitors; AID 504332, 2011; Histone-lysine N-methyltransferase EHMT2 (Homo sapiens), Q96KQ7; G9a H3K9 monomethylation, AlphaScreen, 2 h; 8.8% of 350,000 active; note: nearly all actives have a fitted effect of over 75% in size
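Quantitative HTS format: methyltransferase activity on a biotin-tagged H3K9 peptide is measured by AlphaScreen, using a rabbit anti-monomethyl-H3K9 antibody with streptavidin donor and anti-IgG acceptor beads. Final levels are 20 nM enzyme, 500 nM peptide, 20 uM SAM; 2 h RT.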
GLS inhibitor: qHTS for Inhibitors of Glutaminase (GLS); Glutaminase kidney isoform, mitochondrial (Homo sapiens), O94925; GLS enzymatic activity, qHTS titration; Potency, µM (doses to about 45.5 µM), usual class: inhibitors; 0.21% of 410,000 active
Target sequence (O94925 whole entry, looked up, canonical isoform): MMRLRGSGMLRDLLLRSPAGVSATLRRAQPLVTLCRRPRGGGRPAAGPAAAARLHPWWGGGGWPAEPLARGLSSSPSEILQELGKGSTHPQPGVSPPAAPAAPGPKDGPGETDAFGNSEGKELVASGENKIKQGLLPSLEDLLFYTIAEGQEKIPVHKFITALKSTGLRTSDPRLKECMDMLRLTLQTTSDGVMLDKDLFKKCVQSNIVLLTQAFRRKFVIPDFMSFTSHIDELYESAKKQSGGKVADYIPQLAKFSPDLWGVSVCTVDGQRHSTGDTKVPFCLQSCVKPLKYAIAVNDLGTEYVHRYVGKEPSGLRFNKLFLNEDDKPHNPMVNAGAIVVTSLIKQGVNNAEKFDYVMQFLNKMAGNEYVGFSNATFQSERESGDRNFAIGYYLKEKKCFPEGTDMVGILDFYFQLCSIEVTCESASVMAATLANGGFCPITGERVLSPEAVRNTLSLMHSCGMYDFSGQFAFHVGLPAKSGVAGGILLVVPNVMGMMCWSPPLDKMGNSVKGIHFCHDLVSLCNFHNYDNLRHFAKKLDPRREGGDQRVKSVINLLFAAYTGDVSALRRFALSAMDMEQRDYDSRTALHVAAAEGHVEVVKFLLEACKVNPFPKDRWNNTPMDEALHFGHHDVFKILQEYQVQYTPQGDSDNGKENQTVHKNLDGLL
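Human kidney-isoform GLS in 45 mM KH2PO4 pH 8.2, 0.02% Tween-20, with compound, started with 1mM L-Glutamine (added stock). Glutamate oxidase/HRP/Amplex red coupled fluorescence read at start and after 30 min at RT.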
Each line names hits and unclear results; the compound was inactive in the other large screens. Rows were chosen to be rich in hits. Some 10% of all compounds tested hit in one or more screens of this group. Calls come from the whole dose curve; as a rule, active = well fitted curve in the direction sought with a large enough effect; inconclusive = small, poorly fitted or top-dose-only effect, or another doubt; inactive = no such curve, though single readings can be large; an effect the other way counts as inactive or inconclusive.

CCCSc1nc2cc(C)c(C)cc2n1CC(O)CO (stereo unspecified)	none
CC(=O)Nc1ccc2c(c1)C(=Nc1cccc(C)c1)c1ccccc1-2	HP1b binding inh inconclusive, JMJD2A Tudor 32µM (no result: BAZ2B block, G9a block)
CCOC(=O)C1CCN(S(=O)(=O)c2ccc(CC)cc2)CC1	JMJD2A Tudor 40µM, GLS inhibitor inconclusive
O=C(CNCc1ccco1)Nc1cc(S(=O)(=O)N2CCOCC2)ccc1N1CCOCC1	HP1b binding inh inconclusive, JMJD2A Tudor 18µM (no result: BAZ2B block, G9a block)
COc1ccc(CCNC(=O)CC2(CC3=NS(=O)(=O)c4ccccc4N3)CCCC2)cc1OC	none
CCOC(=O)/C(=N/Nc1ccccc1)c1csc(Nc2ccccc2)n1	BAZ2B block inconclusive, JMJD2A Tudor inconclusive, G9a block inconclusive
CCCC(c1nnnn1CC(=O)OCC)N(Cc1cc2c(C)cc(C)cc2[nH]c1=O)C1CCCC1 (stereo unspecified)	G9a block 28µM
CN(CC(=O)Nc1ccccc1C(F)(F)F)C(=O)CSCc1ccc(Cl)c(Cl)c1	none
Cc1cccc(Oc2ccc(NC(=O)C3CC=CCC3C(=O)O)cc2)c1 (stereo unspecified)	BAZ2B block inconclusive, JMJD2A Tudor inconclusive, G9a block 44.7µM
O=C(CSC(=S)N1CCOCC1)Nc1nccs1	none
CCN(CC)S(=O)(=O)c1cccc(C(=O)N/N=C/c2cc(OC)c(O)c(OC)c2)c1	G9a block 10µM
CC(=O)NNC(=S)NC(=O)c1ccccc1	JMJD2A Tudor 20µM, G9a block 6.3µM
Cc1ccc(C)n1-c1ccc(N2CCOCC2)c([N+](=O)[O-])c1	BAZ2B block inconclusive, JMJD2A Tudor inconclusive (no result: G9a block)
O=S(=O)(NCc1ccc(F)cc1)c1ccc2[nH]c3c(c2c1)CCCC3	BAZ2B block inconclusive, JMJD2A Tudor inconclusive, G9a block 8.9µM
COc1ccc(N2CCN(C(=O)CN(c3ccccc3)S(=O)(=O)c3ccc(OC)cc3)CC2)cc1	BAZ2B block inconclusive, HP1b binding inh inconclusive, JMJD2A Tudor 56µM, G9a block 10µM (no result: GLS inhibitor)
Cc1ccc(NC(=O)[C@H](NC(=O)[C@@H]2Cc3ccccc3CN2)c2ccccc2)c(C)c1	none (no result: G9a block)
C[C@@H](NC(=O)/C(C#N)=C/c1ccc(O)c(O)c1)c1ccccc1	BAZ2B block 35µM, HP1b binding inh inconclusive, JMJD2A Tudor 40µM, G9a block 2.8µM
COc1ccccc1-[n+]1c(C)cc(/C=C2\Sc3ccccc3N2C)cc1C	G9a block inconclusive
O=C(COC(=O)[C@H](Cc1ccccc1)NC(=O)c1cccs1)Nc1c(Cl)cccc1Cl	G9a block 50µM
CCOCCCNC(=S)N1CCN(CC)CC1	BAZ2B block 50.1µM, HP1b binding inh inconclusive, JMJD2A Tudor 25.1µM, G9a block 22.4µM
CN(CC(=O)Nc1n[nH]c(=S)s1)S(=O)(=O)c1cccc2cccnc12	BAZ2B block inconclusive, HP1b binding inh inconclusive, JMJD2A Tudor 3.5µM, G9a block 1.6µM, GLS inhibitor inconclusive
CCCCn1c(N)c(N(CC)C(=O)c2ccc(C)cc2)c(=O)[nH]c1=O	none
CCOC(=O)C(CC)Sc1c(CC)cnc2c1c(=O)n(C)c(=O)n2C (stereo unspecified)	none
COc1cccc(OC)c1C(=O)N1CCN(Cc2ccc3c(c2)OCO3)CC1	BAZ2B block 50µM, HP1b binding inh 45µM, JMJD2A Tudor 5µM, G9a block 14µM
CC(C)Nc1nc(Cl)nc(N(C#N)CN2C(=O)c3ccccc3C2=O)n1	JMJD2A Tudor inconclusive, G9a block 28µM
Cn1c(CN2CCOCC2)nnc1SCC(=O)Nc1ccc([N+](=O)[O-])cc1O	none (no result: G9a block)
CCOC(=O)CSc1nc2c(sc(=S)n2-c2ccccc2OC)c(=O)n1Cc1ccco1	G9a block 45µM
Cn1c(Cc2cccs2)n[nH]c1=S	JMJD2A Tudor inconclusive, G9a block inconclusive
CCCCn1c(N)c(N(CCC(C)C)C(=O)c2ccc(N3CCCC3=O)cc2)c(=O)[nH]c1=O	G9a block 35µM
CC(=NNC(=O)c1cccc(S(=O)(=O)N2CCOCC2)c1)c1ccccc1	none (no result: BAZ2B block, G9a block)
CCc1ccc(CNC(=O)c2cnc3sc(N4CCCC4)nn3c2=O)cc1	JMJD2A Tudor inconclusive
COC(=O)c1ccc(CC(=O)c2c(C)cc(O)cc2O)o1	BAZ2B block inconclusive, JMJD2A Tudor inconclusive, G9a block 45µM
COCC1CCCN(Cc2cn(Cc3ccccc3)nc2-c2cc3ccccc3o2)C1 (stereo unspecified)	none
CC1CC(C)CN(C(=O)c2cccc(S(=O)(=O)Nc3cc(C(F)(F)F)ccc3Cl)c2)C1 (stereo unspecified)	BAZ2B block 79µM, G9a block inconclusive
O=c1c(-c2nc3ccccc3s2)cccn1Cc1ccc(Cl)cc1	none
O=C1CC(=O)N2N=C(c3ccc([N+](=O)[O-])cc3)SC2=N1	BAZ2B block inconclusive, JMJD2A Tudor inconclusive
CCc1ccc(NC(=O)CNC(=O)[C@@H]2Cc3ccccc3CN2)cc1	G9a block 79.4µM
O=[N+]([O-])c1ccc(N2CCN(c3ccc(F)cc3)CC2)cc1	none
COc1ccc(C2=C(N3CCN(c4cc(Cl)ccc4C)CC3)c3ccccc3C2=O)cc1	BAZ2B block 2.8µM, HP1b binding inh inconclusive, JMJD2A Tudor 6.3µM, G9a block 3.5µM
Cc1cc([N+](=O)[O-])cc2c1NC(c1ccccn1)C1CC=CC21 (stereo unspecified)	JMJD2A Tudor 50.1µM
COc1ccc(N2CCN(C(=O)COc3ccc4c(C)c(C)c(=O)oc4c3C)CC2)cc1	none
COc1ccc(CN2CCOCCOCCOCC2)cc1	none
c1csc(-c2csc(-c3cccs3)n2)c1	none (no result: BAZ2B block)
O=C1c2c(O)cc(O)cc2O[C@@]12c1c(cc(O)c3c1O[C@H](c1ccc(O)cc1)[C@@H](O)C3)O[C@@H]2c1ccc(O)cc1	BAZ2B block inconclusive, G9a block 50µM
O=C(Oc1ccc(O)cc1)C12CC3CC(CC(C3)C1)C2	HP1b binding inh inconclusive, JMJD2A Tudor 56µM, G9a block 40µM
O=[N+]([O-])c1ccc2c(c1)N([O-])C1(CCCCC1)[N+]2=O	BAZ2B block 40µM, HP1b binding inh inconclusive, JMJD2A Tudor inconclusive (no result: G9a block)
CC(C)CC(=O)NC(=S)Nc1sc2c(c1C(N)=O)CCC2	none
Cc1ccc(C2=NN(C3=NN=C(N)Cc4ncnn43)C(O)(C(F)(F)F)C2)cc1 (stereo unspecified)	none
CN(c1cc2c(c3c1ccn3C)C1CCC2O1)C1CCCCC1 (stereo unspecified)	none (no result: BAZ2B block, HP1b binding inh, JMJD2A Tudor, G9a block)
